Data as given in PubChem BioAssay AID493131 (Broad Institute, 2011).
About 3,300 (0.97%) of roughly 340,000 compounds were called active. The entries come from a sample that favours actives as a whole. Unmarked numbers belong to inactive results.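 Rule for the calls: active = mean activation above about 17%, with every replicate also reaching it (limit read from the data, passing the limit was not always enough); inconclusive = only one of the two conditions met; inactive = the rest.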

These molecules were tested against Protein FosB (Mus musculus) (UniProt P13346) (assay: activators of delta FosB homodimer, primary screen, biochemical, fluorescence polarization, TAMRA-CDK5 oligo, single point (AID 493131;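 note: fluorescence polarization rise as delta FosB binds a TAMRA Cdk5 AP-1 oligo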)). Conditions: purified delta FosB, at 25 µM, stronger effect = higher value, percent of positive-control signal above neutral wells.
Chain of Protein FosB (Mus musculus) (P13346 whole entry, looked up): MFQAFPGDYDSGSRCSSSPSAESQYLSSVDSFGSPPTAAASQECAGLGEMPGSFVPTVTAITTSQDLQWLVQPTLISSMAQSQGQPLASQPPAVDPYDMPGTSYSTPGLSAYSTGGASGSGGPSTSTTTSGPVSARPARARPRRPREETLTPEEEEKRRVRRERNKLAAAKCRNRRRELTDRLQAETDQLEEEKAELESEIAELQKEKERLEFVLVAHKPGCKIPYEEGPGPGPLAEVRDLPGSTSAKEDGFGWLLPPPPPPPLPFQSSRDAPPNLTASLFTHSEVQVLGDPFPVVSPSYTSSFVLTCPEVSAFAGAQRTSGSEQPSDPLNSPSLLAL
`COCCOC(=O)C1=C(C)Nc2nc(C)nn2C1c1ccccc1` (stereo not given) was tested, and the activation was -7.61%. With `COC(=O)C(C(=O)Nc1cccc(Cl)c1C)C1CCCC1` (stereo not given) the activation was 0.709%. `COc1ccc(NC(=O)CN(C)C(=O)c2ccc(NC3CC3)c([N+](=O)[O-])c2)cc1` showed an activation of 4.11%. `COc1ccc(C2CC(=O)Nc3sc(=N)c4c(N)c(C#N)c(N)nc4c32)cc1OC` (stereo not given) was tested, and the activation was 2.35%. For `CCOC(=O)N1CCN(C(=O)C2CCCN(c3ncnc4c3sc3cccc(F)c34)C2)CC1` (stereo not given), the activation was -16.9%. Molecule `O=C(NCC1CCCCC1)NCC1CCCCC1` has an activation of -3.89%. Work on `Cc1ccccc1NC(=O)CCOc1ccccc1` yielded an activation of -7.98%. `CC(C)c1c(C(=O)N/N=C/c2ccc(-c3ccccc3)cc2)nnn1-c1nonc1N` was tested, and the activation was -2.45%. Work on `CCOc1ccc(NC(=O)c2ccc(CSc3nnnn3C)cc2)cc1` yielded an activation of -3.33%. For `CN(C)CC(O)COc1ccc(C(C)(C)c2ccc(OCC(O)CN(C)C)cc2)cc1` (stereo not given), the activation was 20% (active). Molecule `COc1ccc(NS(=O)(=O)c2ccc(C(=O)Nc3c(C)n(C)n(-c4ccccc4)c3=O)cc2)cc1` has an activation of 1.19%. In the case of `CCOC(=O)COn1c(=O)c(-c2ccc(OCC)cc2)[n+]([O-])c2ccccc21`, the activation was -3.65%. In the case of `COc1ccc(-c2cc(=O)c3c(O)cc(O[C@@H]4O[C@H](CO[C@@H]5O[C@@H](C)[C@H](O)[C@@H](O)[C@H]5O)[C@@H](O)[C@H](O)[C@H]4O)cc3o2)cc1O`, the activation was 74.8% (active). With `CCc1ccc(CNC(=O)C2CCN(c3nnc(C)c4c(C)n(-c5ccc(C)cc5)nc34)CC2)cc1` the activation was 82.7% (active). In the case of `O=C(CN1CCN(S(=O)(=O)c2ccc(Cl)s2)CC1)N1CCCCC1`, the activation was -6.89%. `COc1ccc(C(=O)Nc2c(N)nc(SCC(=O)N3CCC(C)CC3)[nH]c2=O)cc1OC` was tested, and the activation was -3.09%. Molecule `CCCOc1ccc(/C=N/NC(=O)C2CC2)c(OCCC)c1` has an activation of -10.6%. In the case of `CN(C)CCN(C(=O)C1=COCCO1)c1nc2ccc(Cl)cc2s1`, the activation was -10.2%. With `CCn1ccnc1CNC(=O)CC1C(=O)NCCN1Cc1ccc(F)cc1Cl` (stereo not given) the activation was -11.3%. In the case of `CN(CC(=O)Nc1ccc(Cl)cc1)C(=O)CNC(=O)c1ccc2ccccc2c1`, the activation was 38.6% (active). Work on `CCCOCC(O)CC(CC)C(=O)NNC(=S)Nc1ccccc1` (stereo not given) yielded an activation of -0.789%. For `CCC(CO)Oc1cc(NC(=O)c2cccc3ccccc23)c2ncn(C(C)C)c2c1` (stereo not given), the activation was -12.6%. `CC(=O)Nc1sc2c(c1C(c1cccc(F)c1)N1CCN(CCO)CC1)CCCC2` (stereo not given) gave an activation of -12.2%. `CC(=O)c1cccc(NC(=O)[C@@H](NC(N)=O)C(C)C)c1` was tested, and the activation was 2.28%. Work on `CSc1nc2c(c(=O)[nH]1)C(c1cccc(Cl)c1Cl)CC(=O)N2` (stereo not given) yielded an activation of -2.19%. `CS(=O)(=O)N(CC(=O)NCc1ccco1)c1ccc2c(c1)OCO2` was tested, and the activation was 2.32%. In the case of `Cc1[nH]c2c(C(=O)N3CCCC(CCC(=O)NCc4ccccc4F)C3)cccc2c1C` (stereo not given), the activation was -10%. With `CC(OC(=O)c1cc2ccccc2o1)C(=O)Nc1ccc(N2CCOCC2)cc1` (stereo not given) the activation was -0.675%. For `O=C1c2cccnc2C(Nc2ccc(S(=O)(=O)N3CCCCCC3)cc2)N1Cc1ccccc1` (stereo not given), the activation was -10.2%. `O=C(Nc1nnc(Cc2ccccc2)s1)c1cnccn1` showed an activation of -3.57%. `CC(C)n1cnc2c(NCc3ccccc3)cc(OCC3CCN(C)CC3)cc21` was tested, and the activation was 91.8% (active). Work on `COc1ccc(C(=O)n2nc(-c3ccc(C)cc3)nc2N)cc1OC` yielded an activation of 8.05%. In the case of `O=C(Nc1ccc(Br)cc1)c1cc(S(=O)(=O)Nc2ccccn2)ccc1Cl`, the activation was 40.2% (active). In the case of `COc1cccc2c1C(=O)c1c(O)c3c(c(O)c1C2=O)CC(O)(C(C)=NNC(=O)c1ccc(Cl)c(Cl)c1)CC3OC1CC(N)C(O)C(C)O1` (stereo not given), the activation was -409%. Work on `COC(=O)CNC(=O)c1ccc(OC2CCN(C(=O)C3CC3)CC2)cc1` yielded an activation of 4.73%. `O=C(Nc1ccc(N2CCN(C(=O)c3cccs3)CC2)cc1)c1cccnc1Cl` showed an activation of -0.363%. For `COc1cc2[nH]c(=O)n(Cc3ccc(C(=O)NC4CCN(Cc5ccccc5)CC4)cc3)c(=O)c2cc1OC`, the activation was 40.7% (active). For `CCN(CC)c1ccc(S(=O)(=O)N2CCOCC2)cc1NC(=O)CSc1cccc[n+]1[O-]`, the activation was 4.76%. In the case of `COc1ccc(OC)c(S(=O)(=O)N(C)CC(=O)N2CCN(c3ccccc3)CC2)c1`, the activation was 3.45%. For `COc1ccc(C(=O)Nc2ccccc2C(=O)N/N=C/c2ccccc2OC)cc1`, the activation was 38% (active). For `Cc1cc(C)c2nc3nc(C)cc(C)c3c(N)c2c1`, the activation was 25.9% (active). `O=C(NCc1cccs1)c1cc(-c2ccccn2)nc2ccc(Br)cc12` was tested, and the activation was 2.96%. `CC(C)Sc1nc(N)nc2c1ncn2C1OC(CO)C(O)C1O` (stereo not given) showed an activation of -4.1%. In the case of `CCn1c(=O)c2cc(C(=O)Nc3cccc(C(C)=O)c3)sc2c2ccccc21`, the activation was 73.2% (active). In the case of `CCOCCCNC(=O)C(NC(=O)c1ccc(=O)[nH]c1)c1ccc(Cl)cc1` (stereo not given), the activation was -7.55%.
